Measured values from PubChem BioAssay.
Calls of active or inactive are those of the source.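 How the source made its calls: active means inhibition of the reporter signal at or above 50%; inactive means inhibition below 50%.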

assay: inhibitors of poly I:C-induced TLR3 signaling, primary screen, cell-based, poly I:C stimulus, luciferase, 10K MLSCN set (AID 602277); conditions: HEK293-TLR3 RL24 IRF3 luciferase reporter, at 10 µM, active compounds read high

inhibition, inactive:
CCCCCn1c(CN2CCN(C(=O)c3ccco3)CC2)nc2c1c(=O)n(C)c(=O)n2C 11.3%
Cc1cc(C(=O)COC(=O)C2COc3ccccc3O2)c(C)n1CC1CCCO1 (stereo not given) 22.4%
COC(=O)Oc1c(Br)c(=O)oc2ccccc12 -23.7%
CCOC(=O)CN1CC23C=CC(O2)C(C(=O)Nc2ccc(OCC)cc2)C3C1=O (stereo not given) 15.5%
O=C(Cn1cc2c(n1)CCCC2)NCCc1ccccc1 31.9%
CCCC1(C(=O)OCC)NC(c2ccc(N(C)C)cc2)C2C(=O)N(c3ccc(F)cc3)C(=O)C21 (stereo not given) 23.9%
COC(=O)c1ccc(NC(=O)CN2CCCC2)cc1 7.68%
C=CCc1ccccc1OCCCCN1CCCC1 19.4%
O=C(NCc1ccc2c(c1)OCO2)c1ccccn1 -28.1%
O=C(CSc1nnc(NC(=O)C2CCC2)s1)NC1CC1 -3.07%
CCOC(=O)Cc1nnc2c(Nc3ccc(C)cc3)nc3nonc3n12 34.9%
COc1ccc(C(=O)NCC(=O)NC2=NCCS2)cc1 28.4%
Cc1nc(NC(=O)c2ccccc2)sc1-c1csc(NCc2ccco2)n1 -13.8%
COc1ccccc1-c1nnc(SCC(=O)NC2CCCCC2)o1 30.3%
O=C(CSc1nnnn1-c1ccc(Cl)cc1)NC(=O)Nc1ccc2c(c1)OCCO2 -57%
O=C(CCC(=O)c1cccs1)NCc1ccccc1 1.97%
Cn1c(=O)oc2cc(S(=O)(=O)N3CCN(c4ccccn4)CC3)ccc21 31.2%
CC(=O)c1ccccc1Oc1nc(CN2CCOCC2)nc2scc(-c3cccs3)c12 37.7%
Cc1ccc(NC(=O)CCC(=O)O)cc1F 24.4%
Cc1c(C#N)c2ncnc(-c3ccccc3)c2n1-c1ccccc1 34.5%
O=C(c1ccc(CSCc2ccccc2F)o1)N1CCN(c2ccc(N3CCOCC3)nn2)CC1 15.4%
COc1ccc(N2CCN(C(=O)c3c(-c4ccccc4)noc3C)CC2)cc1 -16.5%
Cn1c(=O)[nH]c(=O)c2c1nc(N1CCNCC1)n2CCOc1ccccc1 1.53%
CC1CCCCN1CCNS(=O)(=O)c1ccc2c(c1)oc(=O)n2C (stereo not given) 18.5%
CN1CCN(Cc2nc3c(c(=O)[nH]c(=O)n3C)n2CCc2ccccc2)CC1 39.3%
O=C(c1ccco1)N1CCN(C(=O)c2sccc2-c2ccccc2)CC1 4.34%
CC(C)CN(C(=O)c1ccc(=O)n(C)n1)c1nc2ccccc2s1 -44.4%
CCOC(=O)N1CCC(NC(=O)CN2C(=O)CCSc3ccccc32)CC1 1.38%
CCOc1ccc(NC(=O)CN2C(=O)C3CCCN3C2=O)cc1 (stereo not given) 8.26%
COc1ccc(-c2ccc(-c3noc(-c4ccccc4OC)n3)c(OC)n2)cc1 -36.2%
Cc1ccc(S(=O)(=O)N2CCN(CCO)CC2)cc1-c1nnc2c3ccccc3c(C)nn12 9.83%
CN(C)c1ccc(NC(=O)c2cc3c(=O)n4ccccc4nc3n2C)cc1 -86.3%
Cc1cc(NC(=O)c2cccc(S(=O)(=O)N3CC(c4ccccc4)CC3=O)c2)no1 (stereo not given) 25.9%
CN(CCc1ccccn1)C(=O)CCNC(=O)Cn1cnc2ccccc2c1=O 14.4%
Cc1onc(-c2c(Cl)cccc2Cl)c1C(=O)NCC1CCCO1 (stereo not given) 10.7%
CCOC(=O)C1(c2ccccc2)NC(c2ccc(N(C)C)cc2)C2C(=O)N(C)C(=O)C21 (stereo not given) 22.7%
COc1ccc(C2C(C(=O)Nc3cccnc3)=C(C)Nc3nc(-c4cccs4)nn32)cc1OC (stereo not given) 31.3%
CN(C)S(=O)(=O)Nc1ccc(Br)cc1F 15.9%
CNC(=O)c1ccsc1NC(=O)CN1C(=O)CCC1=O 28.8%
CC(C)C(NC(=O)OCc1ccccc1)C(=O)OCC(=O)NCc1ccco1 (stereo not given) 5.27%
